About 83,000 compounds went through this panel and 20% of them were active in at least one assay; those are over-represented in the sample as a whole.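 96-well plates, one dose, 48 hours. Percent growth reported; active if below 10.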 Values without a mark were called inactive. Active and inactive are the calls of the source.
tested on: M14 melanoma; test: NCI-60 one-dose screen, 48 h (100 = growth as untreated, 0 = no growth, -100 = all killed); details: 10 µM unless noted

Which growth does the source give for `COc1ccc2nc(-c3ccc(Cl)cc3)cc(-c3nnc(SCC(=O)Nc4ccc(/C(C)=N\O)cc4)o3)c2c1` here?
The growth was 30.3%.

For `C/C(=C\c1cnc(C)s1)[C@@H]1C[C@@H]2O[C@@H]2CCC[C@H](C)[C@H](O)[C@@H](C)C(=O)C(C)(C)[C@@H](O)CC(=O)O1`, which growth is on record?
The growth was 22.1%.

With `O=C(/C(=C\c1c(-c2ccccc2)[nH]c2ccccc12)S(=O)(=O)c1ccccc1)c1ccccc1` as the compound, how does the growth read?
Its growth is 49.7%.

With `O=c1[nH]c(-c2cccc(F)c2)cc2cc(F)ccc12` as the compound, how does the growth read?
Its growth is 20.3%.

Which growth does the source give for `O=C1CS/C(=N/c2nnc(-c3ccc(O)cc3)s2)N1` here?
The growth was 103%.

Which growth does the source give for `C[C@H](Oc1cc(-c2cnn(C3CCNCC3)c2)cnc1N)c1c(Cl)ccc(F)c1Cl` here?
The growth was -51.9% (active).

How did the growth turn out when `COCCOCCOCc1n(Cc2ccc3ccccc3n2)c2ccccc2[n+]1Cc1ccc2ccccc2n1` was run?
The growth was 26%.

Which growth does the source give for `CCOC(=O)c1cnn(-c2nc(-c3ccc(F)cc3)c(C#N)c(N3CCOCC3)n2)c1N` here?
Its growth is 106%.

For `CC(=O)c1c(OCC#N)ccc2c(C)cc(=O)oc12`, which growth is on record?
Its growth is 102%.

How did the growth turn out when `CN(CCC#N)C(=O)Nc1ccccc1` was run?
The growth was 109%.

Which growth does the source give for `C#Cc1ccccc1NC(=O)c1sc2nc3c(cc2c1N)CCCCC3` here?
The growth was 93.9%.

How did the growth turn out when `COCCOC(=O)COc1ccc(OC)cc1` was run?
Its growth is 105%.

How did the growth turn out when `C#C[C@@]1(O)[C@@H](CO)O[C@@H](n2cnc3c(-c4ccccc4)ncnc32)[C@@H]1O` was run?
Its growth is 97.8%.

Which growth does the source give for `COc1cc(NCC(=O)Nc2cc(Nc3ccc(C)cc3)ncn2)c(Cl)c(OC)c1Cl` here?
The growth was 88.4%.

With `COc1ccc2oc(=O)cc(-c3c(C#N)c(N)n4nc(N)c(C#N)c4c3C#N)c2c1` as the compound, how does the growth read?
Its growth is 111%.

How did the growth turn out when `O=C1NC(SCc2ccc(F)cc2)=N/C1=C/c1cccc(OCc2ccc(Cl)cc2)c1` was run?
The growth was 63.9%.

`COc1ccc(Nc2nc(SCC(C)C)nc(-c3ccc(F)cc3)c2C#N)cc1` was tested. Which growth did it give?
Its growth is 49.3%.

How did the growth turn out when `COC(=O)/C=C1\SC(=Nc2ccc(F)cc2)N(CCc2c[nH]c3ccccc23)C1=O` was run?
The growth was 102%.

Which growth does the source give for `Nc1c(C(=O)Nc2ccccc2)sc2nc3c(cc12)CN(C(=O)OCc1ccccc1)CC3` here?
Its growth is 26.5%.

How did the growth turn out when `COc1ccc(C2=NN(c3ccc(S(N)(=O)=O)cc3)C(c3ccc(Cl)cc3)C2)c(O)c1` (configuration not stated) was run?
Its growth is 51.3%.

`COc1ccc(C(C)c2cc(OC)c(OC)c(OC)c2)cc1` (configuration not stated) was tested. Which growth did it give?
Its growth is 7.54% (active).

With `COc1ccc(-n2nc(C(=O)NCC(=O)O)nc2-c2ccccc2)cc1` as the compound, how does the growth read?
Its growth is 102%.

For `CCOC(=O)C1=C(C)n2nc(CC#N)c(C#N)c2NC1c1ccc(Cl)cc1` (configuration not stated), which growth is on record?
Its growth is 91.2%.

For `Nc1c(C(=O)Nc2ccccn2)sc2nc3c(cc12)CCCC3`, which growth is on record?
Its growth is 18%.

`CCN1CCC[C@H]1c1cc(O)c2c(c1OC)C[C@H]1C[C@H]3[C@H](N)C(=O)C(C(N)=O)=C(O)[C@@]3(O)C(=O)C1=C2O` was tested. Which growth did it give?
Its growth is -38.8% (active).

How did the growth turn out when `Cc1cc(O)cc(O)c1N=NC1=NCCS1` was run?
Its growth is 98%.

`COC(=O)c1cncc(C(=O)Nc2ccc(-n3cnc4ccccc43)cc2)c1` was tested. Which growth did it give?
Its growth is 102%.

How did the growth turn out when `CNc1cccc2c1C(=O)c1cccc(N)c1C2=O` was run?
Its growth is 11.3%.

For `O=S(=O)(Nc1nccs1)c1ccc(Nc2nc(-c3ccncc3)cs2)cc1`, which growth is on record?
The growth was 103%.

With `CN1C(=O)c2cc(Cl)nc3c(NC(=O)c4cccc(Cl)c4)c(Cl)c(NC(=O)c4cccc(Cl)c4)c1c23` as the compound, how does the growth read?
The growth was -21.1% (active).

How did the growth turn out when `O=C(O)COc1ccc2c(=O)c3sc4c(=O)c5ccccc5c(=O)c4c3c(=O)c2c1` was run?
Its growth is -95.6% (active).

`O=C(Nc1nc(-c2ccccc2)cs1)c1cc(-c2ccc(Br)cc2)nc2ccccc12` was tested. Which growth did it give?
The growth was 75.3%.

For `Cc1cc(Nc2nc(SCc3ccc(C(=O)Nc4ccc(F)cc4N)cc3)nn3cccc23)n[nH]1`, which growth is on record?
Its growth is 38.9%.

For `O=C1NCc2ccc3c(-c4cccc(Cl)c4)c[nH]c3c21`, which growth is on record?
The growth was 15.9%.

For `O=C(CN1N=C(c2ccc(F)cc2)CCC1=O)Nc1nccs1`, which growth is on record?
Its growth is 102%.

Which growth does the source give for `O=C1Nc2ccc(Cl)cc2/C1=N/c1nc(-c2ccc(F)cc2)cs1` here?
The growth was 38.7%.

For `OCCNc1nc(NCCO)nc(Nc2ccc(C3=NN(c4cc(Cl)cc(Cl)c4)C(c4ccc(Cl)cc4)C3)cc2)n1` (configuration not stated), which growth is on record?
Its growth is 1.11% (active).
